# From PubChem BioAssay AID853 (Columbia University Molecular Screening Center, 2007)
# Out of some 47,000 compounds screened, about 200 (0.43%) were called active. Not shown: some 1% with an inconclusive outcome.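 How the source made its calls: active means inhibition of aggregate fluorescence above about 70%, also judged a hit by eye on the cell image (limit read from the data, passing the limit was not always enough); inconclusive means no rule stated for this call; inactive means not judged a hit on image review.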 This excerpt belongs to a sample that is enriched for actives.
# Assay: removal of polyQ htt aggregates in HeLa – imaging, HeLa Exon1htt(103Q)mCFP, confocal imaging, primary screen (AID 853);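 further: cells exposed to compound for three days before fixation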
# Conditions: aggregate imaging, at 1.5 µM; fraction fluorescence in grains: measured here: aggregate grain fluorescence fraction, stronger effect = lower value; inhibition: stronger effect = higher value, zero = plate's median compound well
Structure (SMILES),fraction fluorescence in grains,inhibition
O=C(NCCSCc1ccccc1)c1ccc(Cl)c(S(=O)(=O)N2CCOCC2)c1,25.6,-28.1% (inactive)
N#Cc1c(/N=C/N2CCCC2)oc(-c2ccccc2)c1-c1ccccc1,60.3,-70.7% (inactive)
Cc1cc(C)cc(OCc2nnc(SCC(=O)Nc3ccccc3)o2)c1,15,15.8% (inactive)
COc1cccc2c(=O)n(CC(=O)N3CCCCCC3)ccc12,40.9,-22% (inactive)
Cc1cc2cc3c(cc2nc1SCC(=O)Nc1c(C)cccc1C)CCC3,26.1,30.7% (inactive)
C=CCn1c(C(C)NC(=O)CC)nc2ccccc21 (stereo not given),34.1,-61.6% (inactive)
Cc1ccc2[nH]c3c(=O)n(Cc4ccccn4)cnc3c2c1,21.3,46.1% (inactive)
CCn1c(O)c2ccc(C(=O)N=NC(=O)c3cccnc3)cc2c1O,37.7,-25.3% (inactive)
O=c1[nH]c(=O)n(Cc2ccco2)c2c1C(C(F)(F)F)(C(F)(F)F)N=C(c1ccco1)N2,27,36.4% (inactive)
CNc1nc(SC)nc(N(C#N)CC(=O)OC)n1,30.5,-71% (inactive)
CCC(C)(C)n1nnnc1CN1CCN(c2nc3ccc(C)cc3cc2C#N)CC1,29,23.1% (inactive)
COc1ccc(CNC(=O)C2CCC(CNc3c(N4CCOCC4)c(=O)c3=O)CC2)cc1 (stereo not given),33,10.7% (inactive)
Cc1cc(Oc2ccccc2)nc(N2CCOCC2)n1,29.1,5.3% (inactive)
COC(=O)c1cccc(NC(=O)CSc2nc(C)cc(=O)[nH]2)c1,13.9,27.8% (inactive)
COc1ccc(C(=O)Nc2nc(-c3ccc(OC)cc3)c(-c3ccc([N+](=O)[O-])cc3)s2)cc1,21.2,47.9% (inactive)
COc1ccc(CCN2CNc3c(c(=O)n(C)c(=O)n3C)C2)cc1OC,63.1,-203% (inactive)
Cc1ccc(C2C(C#N)C(C#N)N3CCCN23)cc1 (stereo not given),23.7,40.7% (inactive)
CCOc1ccc(N=Cc2c(O)n(-c3cccc(C)n3)c(=O)c3ccccc23)cc1,45.9,-5.8% (inactive)
CCS(=O)(=O)n1nc(-c2ccccc2)nc1SCc1ccccc1,24.1,-44.5% (inactive)
O=C(NC1CCc2ccccc21)C12CN(Cc3ccccc3)CC1C(c1cccc([N+](=O)[O-])c1)=NO2 (stereo not given),39,-1.5% (inactive)

Structure (SMILES),fraction fluorescence in grains,inhibition
C=CCNC(=S)NNc1ncnc2sc3c(c12)CC(C)(C)OC3,40.7,-39.2% (inactive)
Fc1cnc(N2CCOCC2)nc1NCc1ccccc1,12.4,35.6% (inactive)
Cc1sc2nc(SCC(N)=O)n(C)c(=O)c2c1C,18.7,-1.9% (inactive)
Cc1nn(Cc2ccc(C(=O)N3N=C(C(F)F)CC3(O)C(F)F)cc2)c(C)c1[N+](=O)[O-] (stereo not given),62.5,-61% (inactive)
COc1cccc(N(CC(=O)NCCSc2ccccn2)S(C)(=O)=O)c1,32.4,-38.8% (inactive)
Cc1ccc(S(=O)(=O)N2CC(=O)Nc3ccccc32)cc1C,33.9,11.1% (inactive)
CC(=O)Nc1ccc(OCC(O)CN2CCN(c3ccccc3Cl)CC2)cc1 (stereo not given),27.5,-41.1% (inactive)
Oc1c(C(c2cccs2)N2CCN(c3ccc(F)cc3)CC2)sc2ncnn12 (stereo not given),72.5,-45.9% (inactive)
Cc1ccc(C2NC(=S)NC3=C2N2CCC3CC2)cc1 (stereo not given),27.5,36.7% (inactive)
COc1ccccc1NC(=O)c1ccc2nc(N3C(=O)CCC3=O)sc2c1,16.5,20.1% (inactive)
COc1ccc(-n2c(C)csc2=S)cc1,15.4,22.6% (inactive)
Cc1nnc(OCC(=O)NCCC2=CCCCC2)c2ccccc12,30.6,19% (inactive)
Cc1cc(-c2ccccc2)nc(N2CCC(C(=O)NC34CC5CC(CC(C5)C3)C4)CC2)n1,31,21.6% (inactive)
CCC(c1nnnn1Cc1ccco1)N(CCc1ccccc1)Cc1cc2ccc(OC)cc2[nH]c1=O (stereo not given),19.4,46.6% (inactive)
O=C(CSc1nnc(-c2ccco2)n1-c1ccccc1)NCCc1ccccc1,28.7,21.9% (inactive)
Cc1cccc(NC(=O)Cn2cc(C(=O)c3ccco3)c3ccccc32)c1,68.4,-81.7% (inactive)
Cc1ccc(-c2nn(-c3ccccc3)cc2/C=N/NC(=O)c2ccc3c(c2)OCO3)cc1,34,-12.7% (inactive)
CCOC(=O)Cn1c2c(c(-c3ccccc3OC)cc1=O)CCCC2,9.78,75.9% (active)
CCc1c(O)cc2n(c1=O)-c1ccccc1C2(C)C,27.7,-37.8% (inactive)
Clc1ccccc1-c1cc(COc2ccc3ccccc3c2)no1,33.9,11.8% (inactive)
